The values below come from PubChem BioAssay AID493044 (Johns Hopkins Ion Channel Center, 2011).

Measured potencies and affinities stand elsewhere. Calls of active or inactive are those of the source.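 Rule for the calls: active = potentiation or inhibition of the KCNQ1 potassium channel at some dose, with a concentration-response curve obtained; inactive = no effect at any dose, or no curve obtained.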

The target of this test is Potassium voltage-gated channel subfamily KQT member 1 (Homo sapiens) (UniProt P51787). Briefly: KCNQ1 potentiation selectivity check – automated patch clamp, KCNQ1-CHO cells, selectivity assay for KCNQ2 activator project, dose response (AID 493044). The note with it: automated patch clamp current (IonWorks); series mostly up to 30 µM. In general terms: Patch clamp records ionic current or voltage across a cell membrane.
Chain of Potassium voltage-gated channel subfamily KQT member 1 (Homo sapiens) (P51787 whole entry, looked up): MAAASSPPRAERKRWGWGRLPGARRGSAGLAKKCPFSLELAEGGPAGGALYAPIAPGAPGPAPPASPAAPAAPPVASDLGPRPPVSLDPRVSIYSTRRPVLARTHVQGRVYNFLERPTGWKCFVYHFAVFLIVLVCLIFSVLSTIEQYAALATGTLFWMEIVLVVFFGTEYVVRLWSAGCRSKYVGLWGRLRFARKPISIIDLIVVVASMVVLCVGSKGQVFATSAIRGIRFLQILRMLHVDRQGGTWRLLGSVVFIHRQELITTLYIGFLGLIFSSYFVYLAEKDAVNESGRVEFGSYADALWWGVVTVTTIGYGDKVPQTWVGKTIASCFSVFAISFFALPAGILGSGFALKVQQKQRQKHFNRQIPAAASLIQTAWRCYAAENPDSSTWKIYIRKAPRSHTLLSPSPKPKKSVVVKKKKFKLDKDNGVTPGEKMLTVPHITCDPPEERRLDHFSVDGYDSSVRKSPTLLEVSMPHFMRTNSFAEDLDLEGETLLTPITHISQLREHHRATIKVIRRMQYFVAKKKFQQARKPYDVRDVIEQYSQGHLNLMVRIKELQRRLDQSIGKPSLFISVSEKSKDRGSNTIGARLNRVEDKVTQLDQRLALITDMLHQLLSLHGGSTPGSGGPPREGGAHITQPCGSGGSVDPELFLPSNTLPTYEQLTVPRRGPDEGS

On to `Cc1cccc(C)c1NC(=O)C1CC2CCC1C2` (centres undefined), for which the result was inactive.

On to `CCCCC(=O)Nc1c(C)cc(C)cc1Cl`, for which the outcome was inactive.

Consider `Cc1cc(C)c(NC(=O)CC(C)(C)C)c(Cl)c1`, for which the result was inactive. As to `Cc1cc(C)c(NC(=O)C2CC3CCC2C3)c(C)c1` (centres undefined), the result was inactive.
